From the supplement of paper PMC6555819

Columns and labels:
Assay in all cases: PBM binding z-score (relative to random genomic background probes); higher = stronger binding; sequences stand for … in GC…GCGATTGACAGCGTAGAATGAAGG
[1] = tested on: RARb homodimer (NR concentration 270 nM)
How it was run: (§1)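 Random background probes are the reference for binding z-scores. These scores derive from regression-normalized fluorescence on custom Agilent 4×180K protein-binding microarrays incubated 1 h with ligand-free nuclear receptor dimers. Binding was detected with antibodies against each partner (one per run).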

[2] = tested on: RARg:RXRa (NR concentration 270 nM, RXRa partner concentration 90 nM)
How it was run: as §1

[3] = tested on: RARg homodimer (NR concentration 270 nM)
How it was run: as §1

[4] = tested on: RXRa DBDmut IVT, anti-RXR (DBD mutation: RXRa K156A/R161A, NR concentration 90 nM)
How it was run: as §1

[5] = tested on: RXRa homodimer (NR concentration 180 nM)
How it was run: as §1

[6] = tested on: THRa:RXRa (NR concentration 90 nM, RXRa partner concentration 90 nM)
How it was run: as §1

[7] = tested on: THRa homodimer (NR concentration 90 nM)
How it was run: as §1

[8] = tested on: VDR homodimer (NR concentration 270 nM)
How it was run: as §1

Sequence	PBM binding z-score [1]	PBM binding z-score [2]	PBM binding z-score [3]	PBM binding z-score [4]	PBM binding z-score [5]	PBM binding z-score [6]	PBM binding z-score [7]	PBM binding z-score [8]
CGAACTAGGTCATCCAGGACATTGAATACATTGA	3.11	3.95	4.63	2.66	2.95	3.87	2.27	3.47
CCGGCTAGGTCATGGTCAGCTAATCTACAGTATG	3.33	4.11	4.99	1.48	3.01	2.99	1.57	0.619
CAGCCTAGGTCTGGGCCAGTATAGGAGGAACGTT	-0.496	-0.501	-0.44	-1	-0.703	-0.77	-1.16	-0.974
ACAACGAGGGCACGCTGAGTTGATAGCAGAGTAG	0.921	2.12	2.44	2.16	1.24	1.75	-0.067	2.04
ACTAGCATGCCAAGGGTCACTCAAGATTAGTCCG	3.83	3.77	3.69	0.719	3.91	2.75	0.299	1.64
TCTCGGAGGACACGAACGGTCAGAGCTCGACATC	1.89	1.02	2.34	0.557	0.138	1.44	0.357	-0.389
CCTAGTTGGTCAAAGTCACACACGCTATAGGTAC	1.28	0.912	1.23	0.833	0.561	0.212	0.467	0.811
CTACCAAGCTGAACAAGGTCGTTGATTACTATTC	1.13	0.311	0.109	1.3	0.787	1.86	1.46	2.1
ATCGAAAGGTCGAGGCGAGTATAGAGAAAGGGAA	1.95	3.9	3.91	0.625	4.19	1.83	-0.512	0.276
GGAACGAGGGCAAAGTTGATAGCATCTGTCGACG	1.33	2.18	1.82	2.76	2.22	1.25	-0.111	1.21
TCTTGTAGATAAATAGAGGTTAAGAAAGTGCGCT	1.11	0.845	0.418	1.3	1.46	1.54	-0.012	0.923
CATACTGGGCCAAGGTCATTGATCAGTCAAAGCA	3.56	3.85	3.29	1.62	3.31	3.49	2.63	3.71
CCTAGCAGGCCAATCTGTGTCACTCAAGGCTTGA	0.114	-0.172	0.279	0.249	-0.389	0.791	-0.64	-0.327
AATACAGGGTCATGGTAGGCCAGAGTACGCACAG	3.69	5.54	4.93	3.15	6.91	4.38	1.95	3.24
CCTGGGAGGACAGAAGGTCAGAGCTGTCCGCTTT	3.38	3.49	3.63	-0.277	1.92	2.69	0.124	0.289
AATACAGGGTCACTAGGCCAGAGAAGGTACGAAT	3.45	5.18	4.96	2.58	5.52	3.52	1.18	2.31
ATCTCTAGGTAACCAAGTTCAGTGAATGCCGAAC	1.52	0.894	0.853	0.991	0.572	1.6	0.96	2.99
GTACCTAGGTGAATAGGTCGTTGATGAGTAGGCG	1.12	1.85	0.79	-0.37	1.24	1.08	-0.182	0.0472
TCTTGTAGATCAAGCAGCTTAAGAAAGCCTGAGT	-0.672	-0.336	-0.59	0.402	-0.293	-0.48	-0.676	-0.394

Sequence	PBM binding z-score [1]	PBM binding z-score [2]	PBM binding z-score [3]	PBM binding z-score [4]	PBM binding z-score [5]	PBM binding z-score [6]	PBM binding z-score [7]	PBM binding z-score [8]
CCTACTGTGCCAAGGTCATTGATCAGTCAAAGCA	3.73	3.88	3.24	2.18	3.4	3.68	3.43	3.63
AGAACGAGGGCACGCTTAGTTGATAGCAGAGTAG	1.38	1.76	2.33	2.1	1.42	1.94	0.257	0.561
CGTCCAAGATCAGCAGGTCAGTGAAAGCGACGTG	2.09	1.01	1.51	0.253	0.844	1.11	0.018	0.137
TCGAGGAGGTTAGTCGGGGCATTCAGCCAACATA	1.08	0.581	0.486	0.514	0.67	2.08	0.602	1.04
AGAACGAGGGCACGCTGAGTTGAGAGCAGAGTAG	1.24	2.01	2.05	1.81	1.57	1.95	-0.054	1.29
TCATATAGGTACTACAGGTGAAAGTCGGCATCTA	0.25	0.654	0.428	1.33	0.935	0.692	-0.00751	0.023
AAGACAGGGTCACTAGGCCAGAGTAGGTACGAAT	3.02	4.97	4.66	2.26	5.58	3.1	0.755	1.87
GCGACTGGGGCAAAGCTGGTTACCATAAGGTTGG	0.208	0.0391	0.0418	0.0315	-0.0119	0.398	-0.232	-0.208
TCATATAGGTAAATGCTAGGTGAAAGTCCGATCT	0.629	0.482	0.503	1.42	0.567	1.39	0.441	0.42
GTAACGAGGGCAAGTTGATAGCAGAGTTTGATGG	1.71	1.66	1.86	2.07	0.851	1.36	0.0846	2.23
AGTCAAAGTTCAGGTCGAGGTAACGTAAAGCACG	3.87	4.95	4.97	3.14	3.08	4.18	2.7	2.75
AGAACGAGGGCACCCTGAGTTGATAGCAGAGTAG	0.823	1.54	1.76	1.42	1.14	1.59	-0.12	1.36
TCTTGTAGATCAATAGAGGATAAGAAAGTGCGCT	-0.566	0.208	0.365	0.919	0.16	1.5	-0.588	0.0606
CCTATTTGTTGACCATAAGGGCAACCGAAGCTCG	2.18	0.901	1.09	0.849	0.768	1.78	1.89	0.782
CCAGACAGGTGAAAGGGAACTCAGTCTGGTACGC	0.101	0.15	0.299	-0.242	0.59	0.0918	-0.374	0.0555
ACTAGCTGGCCAAGGGTCACTCAAGATTAGTCCG	3.54	3.78	3.54	0.138	3.9	2.48	0.0817	0.917
CGACAAAGTTCAACTAAGGTAACGTAAAGCACGC	4.21	5.63	6.69	4.18	4.41	5.06	1.57	3.79
CAAACTAGGTCAAGGTCACAGTCGGTTTGTGCCA	5.15	6.22	6.99	2.66	5.94	4.67	4.75	4.27
GCTAGCTGGCCATTTGGGTCACTCAATGACGGGC	1.49	0.332	0.89	-0.667	0.339	1.22	0.32	-0.66

Sequence	PBM binding z-score [1]	PBM binding z-score [2]	PBM binding z-score [3]	PBM binding z-score [4]	PBM binding z-score [5]	PBM binding z-score [6]	PBM binding z-score [7]	PBM binding z-score [8]
TCGAGCAGGCCAGAGGGTCACTCAAGAGGTACGG	2.68	2.77	2.03	-0.586	2.65	1.51	-0.421	0.462
CAAACTAGGTCACAGAGGTCACAGTCCGTGCGTA	5.65	7.17	7.58	2.76	7.39	4.67	3.58	6.14
ACTATTAGTTGACTTAGGGCAACCCATACGACGC	1.13	0.747	1.04	0.729	0.631	1.55	0.725	0.642
GCTGTTAGTTGAAAGGGCAACCGAATGATTCTCG	2.03	1.49	1.43	0.773	1.23	0.729	-0.379	-0.0381
CCTATTGGGCCAAAAAGGTCATTGATGCCGATAA	4.34	4.44	4.07	0.773	4.53	3.25	0.389	2.18
TCTTGTGGATCAATAGAGGTTAAGAAAGTGCGCT	1.26	0.875	0.534	0.749	1.22	2.23	-0.3	0.314
TCTGCTAGGTCAGTTGGACAGCTAACGAGCTGCC	1.99	2.24	3.47	0.472	0.621	1.12	-0.399	-0.808
TCTGCTAGGTCAGTTGGTCAGCTACCGAGCTGCC	2.77	2.45	3.07	0.34	0.83	1.22	-0.00528	-0.907
GCTGCTAGGTCTACTGATGGTCAGCTAAAGCTCG	-0.175	-0.238	-0.555	0.147	-0.738	-0.635	-0.572	-0.893
CGTCAAATTTCAAGGTAACGTAACAGAAAGCAGC	-0.107	0.0405	0.398	-0.0368	0.32	2.11	1.27	-0.239
AGTCAAAGTTCAGGACGAGGTAACTTAAAGCACG	3.3	4.79	5.03	3.03	3.16	3.94	1.7	2.28
ATCGAAAGCTCGAAGGTGAGTATACCCACCCGAA	-0.378	-0.032	0.202	-1.19	0.158	-0.167	-1.04	-0.249
CGAACTAGGTCATGGACAGTGAATCTCCGCACGC	2.85	3.94	4.35	1.84	3.21	2.94	1.16	0.367
TCTATTAGTTGATTAGGGCAACGGAAACAGCGGA	0.377	0.729	0.882	0.972	0.448	0.578	0.239	0.264
CGTCCAAGATCAAAGGTCAGTGAAGAGATGACGG	4.44	4.65	4.54	0.609	5.07	2.59	0.239	1.07
TCTTGTGGATCAAGCAGGTTAAGAAAGCCTGAGT	0.266	-0.132	-0.515	0.604	0.211	0.309	-0.303	0.15
CCTAGCAGGCCAATCTGGGTCACTCTAGGCTTGA	2.09	0.781	1.14	0.254	0.361	3.2	0.202	-0.375
CGAACTAGGTCAGAACAGGACAGTGTAGGATGAT	2.16	2.56	3.47	0.551	1.28	3.47	0.227	0.291
